Results on nine sequences are retold here after paper PMC7862700, “An all-to-all approach to the identification of sequence-specific readers for epigenetic DNA modifications on cytosine”.

Common to all, as to experiment: DAPPL (digital affinity profiling via proximity ligation, sequencing); 10 mM Tris-HCl pH 7.5, 50 mM NaCl, 1 mM DTT, 4% glycerol, room temperature, 30 min; GST-TFs on glutathione beads, 16-mer random dsDNA library, 0.1% formaldehyde crosslink after washing; high values mean tight binding
Common to all, as to details: protein: recombinant; tags: N-terminal GST; dsDNA, one strand shown

Assay [1] concerns the target T1, FLI1 (Homo sapiens, UniProt Q01543 1-452).
T1 sequence: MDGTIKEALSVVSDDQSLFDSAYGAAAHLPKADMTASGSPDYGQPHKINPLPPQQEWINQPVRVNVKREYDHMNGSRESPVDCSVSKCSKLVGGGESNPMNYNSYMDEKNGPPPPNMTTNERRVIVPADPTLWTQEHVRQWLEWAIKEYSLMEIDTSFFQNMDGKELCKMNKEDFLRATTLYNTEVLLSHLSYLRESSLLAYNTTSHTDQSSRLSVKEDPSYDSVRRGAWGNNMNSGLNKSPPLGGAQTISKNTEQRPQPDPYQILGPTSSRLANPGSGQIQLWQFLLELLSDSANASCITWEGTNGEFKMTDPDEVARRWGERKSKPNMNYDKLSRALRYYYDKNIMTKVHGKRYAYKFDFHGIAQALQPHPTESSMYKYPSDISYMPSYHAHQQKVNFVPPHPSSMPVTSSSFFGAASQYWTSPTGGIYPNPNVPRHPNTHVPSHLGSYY
In outline: (§1)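 Each value of binding signal is a hexamer's read frequency for a factor divided by the same hexamer's frequency in the tag-only sample. Barcoded, bead-captured GST fusions of human transcription factors made in yeast were pooled with that sample and incubated with 200 nmole of a random double-stranded 16-mer DNA library in Tris/NaCl/DTT/glycerol buffer at room temperature for 30 min. Washing, 0.1% formaldehyde crosslinking, proximity ligation, PCR and Illumina NextSeq500 sequencing followed.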

Assay [2] addresses T2, ELK1 (Homo sapiens, UniProt P19419 1-428).
T2 sequence: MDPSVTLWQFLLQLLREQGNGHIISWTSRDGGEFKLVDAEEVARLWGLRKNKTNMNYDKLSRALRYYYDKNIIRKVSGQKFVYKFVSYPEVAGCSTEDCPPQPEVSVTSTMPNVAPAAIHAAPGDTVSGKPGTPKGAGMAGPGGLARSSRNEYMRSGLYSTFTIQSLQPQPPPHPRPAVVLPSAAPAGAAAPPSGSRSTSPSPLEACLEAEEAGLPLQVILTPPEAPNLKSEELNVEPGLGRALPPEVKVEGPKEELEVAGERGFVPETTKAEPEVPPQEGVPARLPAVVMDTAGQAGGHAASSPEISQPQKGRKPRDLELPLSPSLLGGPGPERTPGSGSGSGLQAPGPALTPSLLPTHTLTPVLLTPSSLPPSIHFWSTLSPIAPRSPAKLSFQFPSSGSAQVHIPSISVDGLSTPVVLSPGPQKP
The method, boiled down:
as §1

The target in assay [3] is T3, GABPA (Homo sapiens, UniProt Q06546 1-454).
T3 sequence: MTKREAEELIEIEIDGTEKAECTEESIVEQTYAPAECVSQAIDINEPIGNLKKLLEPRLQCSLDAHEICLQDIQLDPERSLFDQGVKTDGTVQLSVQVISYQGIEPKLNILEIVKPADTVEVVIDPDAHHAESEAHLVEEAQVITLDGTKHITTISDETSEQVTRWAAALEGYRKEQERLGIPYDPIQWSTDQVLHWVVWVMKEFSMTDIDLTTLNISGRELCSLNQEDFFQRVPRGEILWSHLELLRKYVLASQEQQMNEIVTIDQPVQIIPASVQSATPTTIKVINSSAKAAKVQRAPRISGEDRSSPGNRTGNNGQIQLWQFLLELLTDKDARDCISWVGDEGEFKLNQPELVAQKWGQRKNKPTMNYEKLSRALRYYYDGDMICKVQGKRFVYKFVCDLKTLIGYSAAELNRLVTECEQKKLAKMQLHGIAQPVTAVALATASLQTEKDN
In outline:
as §1

Assay [4] deals with T4, ERG (Homo sapiens, UniProt P11308 1-479).
T4 sequence: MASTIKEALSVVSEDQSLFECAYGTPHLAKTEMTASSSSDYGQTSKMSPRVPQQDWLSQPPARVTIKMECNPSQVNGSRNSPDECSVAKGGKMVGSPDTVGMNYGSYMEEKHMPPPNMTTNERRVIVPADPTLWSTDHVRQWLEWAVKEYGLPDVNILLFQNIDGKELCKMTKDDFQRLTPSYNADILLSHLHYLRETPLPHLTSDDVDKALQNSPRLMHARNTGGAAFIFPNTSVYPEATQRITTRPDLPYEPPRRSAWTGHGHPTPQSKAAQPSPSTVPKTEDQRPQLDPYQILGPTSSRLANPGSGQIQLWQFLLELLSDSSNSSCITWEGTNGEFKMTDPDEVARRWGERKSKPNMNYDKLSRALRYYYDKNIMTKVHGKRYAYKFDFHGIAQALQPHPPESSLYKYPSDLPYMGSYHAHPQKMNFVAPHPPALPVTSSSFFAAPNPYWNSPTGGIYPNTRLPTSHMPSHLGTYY
The method, boiled down: as §1

The target of assay [5] is ELF1 (Homo sapiens, UniProt P32519 1-619). The method, boiled down: as §1
Chain of ELF1 (P32519 whole entry): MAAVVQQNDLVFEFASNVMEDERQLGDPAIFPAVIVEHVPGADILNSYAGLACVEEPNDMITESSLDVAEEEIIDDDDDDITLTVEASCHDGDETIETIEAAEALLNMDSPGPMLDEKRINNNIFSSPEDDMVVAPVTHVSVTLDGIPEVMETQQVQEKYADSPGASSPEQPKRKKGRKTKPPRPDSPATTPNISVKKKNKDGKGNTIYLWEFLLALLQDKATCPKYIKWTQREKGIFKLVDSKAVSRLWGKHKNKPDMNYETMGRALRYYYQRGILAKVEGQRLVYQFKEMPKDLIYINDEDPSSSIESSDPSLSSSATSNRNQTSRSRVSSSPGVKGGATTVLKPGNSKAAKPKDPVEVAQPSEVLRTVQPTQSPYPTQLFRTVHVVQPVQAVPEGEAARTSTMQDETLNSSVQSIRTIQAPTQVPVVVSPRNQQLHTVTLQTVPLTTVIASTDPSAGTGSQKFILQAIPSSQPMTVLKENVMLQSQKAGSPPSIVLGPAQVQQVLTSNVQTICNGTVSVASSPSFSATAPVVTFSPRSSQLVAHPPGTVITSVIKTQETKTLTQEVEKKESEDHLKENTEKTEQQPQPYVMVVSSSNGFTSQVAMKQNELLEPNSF
Assay [6] addresses T5, EHF (Homo sapiens, UniProt Q9NZC4 1-300).
T5 sequence: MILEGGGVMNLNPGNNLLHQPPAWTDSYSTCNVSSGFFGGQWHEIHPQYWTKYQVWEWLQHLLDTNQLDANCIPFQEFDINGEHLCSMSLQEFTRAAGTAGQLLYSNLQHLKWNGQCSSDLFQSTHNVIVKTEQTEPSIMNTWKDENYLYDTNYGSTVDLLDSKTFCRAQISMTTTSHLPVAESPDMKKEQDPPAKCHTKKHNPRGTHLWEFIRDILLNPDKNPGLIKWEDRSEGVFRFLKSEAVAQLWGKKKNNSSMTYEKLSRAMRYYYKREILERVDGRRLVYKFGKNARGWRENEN
The method, boiled down: as §1

Assay [7] has as its target SPI1 (Homo sapiens, UniProt P17947 1-270). In outline:
as §1

The target of assay [8] is SPIB (Homo sapiens, UniProt Q01892 1-262). In outline:
as §1

Assay [9] has as its target T6, ELK3 (Homo sapiens, UniProt P41970 1-407).
T6 sequence: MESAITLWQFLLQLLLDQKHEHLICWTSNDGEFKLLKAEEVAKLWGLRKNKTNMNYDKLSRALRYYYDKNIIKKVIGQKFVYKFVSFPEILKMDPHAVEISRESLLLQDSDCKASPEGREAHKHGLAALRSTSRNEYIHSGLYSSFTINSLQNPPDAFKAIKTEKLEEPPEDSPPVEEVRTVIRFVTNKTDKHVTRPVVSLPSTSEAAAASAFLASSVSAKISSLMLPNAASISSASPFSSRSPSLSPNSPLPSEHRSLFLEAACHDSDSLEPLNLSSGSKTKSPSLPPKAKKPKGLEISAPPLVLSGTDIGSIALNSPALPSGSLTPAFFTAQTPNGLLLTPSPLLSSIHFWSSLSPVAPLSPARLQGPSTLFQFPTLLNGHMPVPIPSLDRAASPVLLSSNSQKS
The method, boiled down:
as §1

Chain of SPIB (Q01892 whole entry): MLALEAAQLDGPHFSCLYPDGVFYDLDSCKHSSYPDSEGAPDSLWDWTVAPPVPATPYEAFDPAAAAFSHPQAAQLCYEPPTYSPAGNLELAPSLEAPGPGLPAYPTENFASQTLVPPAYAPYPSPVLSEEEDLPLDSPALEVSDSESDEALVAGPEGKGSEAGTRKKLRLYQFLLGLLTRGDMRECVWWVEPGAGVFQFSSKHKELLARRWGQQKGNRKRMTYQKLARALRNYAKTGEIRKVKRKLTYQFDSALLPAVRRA

With ATATCG, the binding signal in [1] was 1.09 fold enrichment (6-mer frequency, TF over GST control); in [2], 1.16 fold enrichment (6-mer frequency, TF over GST control); in assay [3], 1.14 fold enrichment (6-mer frequency, TF over GST control); in assay [4], 1.08 fold enrichment (6-mer frequency, TF over GST control); in assay [5], 1.16 fold enrichment (6-mer frequency, TF over GST control); in assay [6], 1.13 fold enrichment (6-mer frequency, TF over GST control). Moreover, the binding signal in [7] was 1.23 fold enrichment (6-mer frequency, TF over GST control); in assay [8], 1.17 fold enrichment (6-mer frequency, TF over GST control); in assay [9], 1.19 fold enrichment (6-mer frequency, TF over GST control).
Take AGCTTA: the binding signal was 1.06 fold enrichment (6-mer frequency, TF over GST control) in [1]; 1.12 fold enrichment (6-mer frequency, TF over GST control) in assay [2]; 1.12 fold enrichment (6-mer frequency, TF over GST control) in [3]; 1.13 fold enrichment (6-mer frequency, TF over GST control) in assay [4]; 1.11 fold enrichment (6-mer frequency, TF over GST control) in assay [5]; 1.1 fold enrichment (6-mer frequency, TF over GST control) in assay [6]. Also, the binding signal was 1.14 fold enrichment (6-mer frequency, TF over GST control) in assay [7]; 1.21 fold enrichment (6-mer frequency, TF over GST control) in assay [8]; 1.11 fold enrichment (6-mer frequency, TF over GST control) in assay [9].
CTAACA: the binding signal in [1] is 1.28 fold enrichment (6-mer frequency, TF over GST control); in assay [2], 1.24 fold enrichment (6-mer frequency, TF over GST control); in [3], 1.16 fold enrichment (6-mer frequency, TF over GST control); in assay [4] it was 1.21 fold enrichment (6-mer frequency, TF over GST control); in assay [5] it was 1.25 fold enrichment (6-mer frequency, TF over GST control); in assay [6], 1.21 fold enrichment (6-mer frequency, TF over GST control). The binding signal was 1.24 fold enrichment (6-mer frequency, TF over GST control) in assay [7]; 1.17 fold enrichment (6-mer frequency, TF over GST control) in [8]; 1.15 fold enrichment (6-mer frequency, TF over GST control) in assay [9].
As to TTTACA, the binding signal in [1] was 1.18 fold enrichment (6-mer frequency, TF over GST control); in [2] it was 1.19 fold enrichment (6-mer frequency, TF over GST control); in assay [3] it was 1.25 fold enrichment (6-mer frequency, TF over GST control); in assay [4], 1.23 fold enrichment (6-mer frequency, TF over GST control); in assay [5], 1.31 fold enrichment (6-mer frequency, TF over GST control); in [6] it was 1.31 fold enrichment (6-mer frequency, TF over GST control). For the same sequence, the binding signal in assay [7] is 1.22 fold enrichment (6-mer frequency, TF over GST control); in assay [8] it was 1.24 fold enrichment (6-mer frequency, TF over GST control); in assay [9] it was 1.25 fold enrichment (6-mer frequency, TF over GST control).
Consider CAATTC, for which the binding signal is 1.33 fold enrichment (6-mer frequency, TF over GST control) in [1]; 1.27 fold enrichment (6-mer frequency, TF over GST control) in [2]; 1.19 fold enrichment (6-mer frequency, TF over GST control) in assay [3]; 1.29 fold enrichment (6-mer frequency, TF over GST control) in assay [4]; 1.25 fold enrichment (6-mer frequency, TF over GST control) in assay [5]; 1.24 fold enrichment (6-mer frequency, TF over GST control) in assay [6]. Besides, the binding signal is 1.24 fold enrichment (6-mer frequency, TF over GST control) in assay [7]; 1.44 fold enrichment (6-mer frequency, TF over GST control) in assay [8]; 1.2 fold enrichment (6-mer frequency, TF over GST control) in assay [9].
With ATGTTC, the binding signal is 1.19 fold enrichment (6-mer frequency, TF over GST control) in [1]; 1.28 fold enrichment (6-mer frequency, TF over GST control) in assay [2]; 1.18 fold enrichment (6-mer frequency, TF over GST control) in assay [3]; 1.21 fold enrichment (6-mer frequency, TF over GST control) in assay [4]; 1.21 fold enrichment (6-mer frequency, TF over GST control) in assay [5]; 1.34 fold enrichment (6-mer frequency, TF over GST control) in assay [6]. The binding signal in [7] is 1.2 fold enrichment (6-mer frequency, TF over GST control); in [8], 1.22 fold enrichment (6-mer frequency, TF over GST control); in assay [9] it was 1.14 fold enrichment (6-mer frequency, TF over GST control).
For AATGGT, the binding signal was 1.52 fold enrichment (6-mer frequency, TF over GST control) in assay [1]; 1.38 fold enrichment (6-mer frequency, TF over GST control) in assay [2]; 1.36 fold enrichment (6-mer frequency, TF over GST control) in assay [3]; 1.42 fold enrichment (6-mer frequency, TF over GST control) in assay [4]; 1.42 fold enrichment (6-mer frequency, TF over GST control) in [5]; 1.4 fold enrichment (6-mer frequency, TF over GST control) in [6]. Besides, the binding signal is 1.43 fold enrichment (6-mer frequency, TF over GST control) in assay [7]; 1.52 fold enrichment (6-mer frequency, TF over GST control) in [8]; 1.41 fold enrichment (6-mer frequency, TF over GST control) in assay [9].
Turning to CTAGCT, the binding signal in assay [1] was 1.36 fold enrichment (6-mer frequency, TF over GST control); in assay [2], 1.37 fold enrichment (6-mer frequency, TF over GST control); in assay [3], 1.3 fold enrichment (6-mer frequency, TF over GST control); in assay [4], 1.3 fold enrichment (6-mer frequency, TF over GST control); in assay [5], 1.31 fold enrichment (6-mer frequency, TF over GST control); in assay [6], 1.29 fold enrichment (6-mer frequency, TF over GST control). Also, the binding signal is 1.33 fold enrichment (6-mer frequency, TF over GST control) in assay [7]; 1.34 fold enrichment (6-mer frequency, TF over GST control) in assay [8]; 1.39 fold enrichment (6-mer frequency, TF over GST control) in assay [9].
For the sequence AACGAT, the binding signal in assay [1] was 1.28 fold enrichment (6-mer frequency, TF over GST control); in assay [2] it was 1.16 fold enrichment (6-mer frequency, TF over GST control); in [3] it was 1.13 fold enrichment (6-mer frequency, TF over GST control); in assay [4], 1.21 fold enrichment (6-mer frequency, TF over GST control); in assay [5] it was 1.24 fold enrichment (6-mer frequency, TF over GST control); in assay [6], 1.17 fold enrichment (6-mer frequency, TF over GST control). Also, the binding signal in assay [7] is 1.17 fold enrichment (6-mer frequency, TF over GST control); in [8], 1.21 fold enrichment (6-mer frequency, TF over GST control); in assay [9], 1.24 fold enrichment (6-mer frequency, TF over GST control).
